Source: PubChem BioAssay
The list is not random: actives were taken first. Their share in the collection is about 10%.
JMJD2A Tudor inh: inhibitors of human JMJD2A Tudor domain; O75164; hit rate 4.4% among 390,000; AlphaScreen JMJD2A-Tudor / H3K4me3 peptide binding; Potency, µM (titrated, usually from 114 µM), for the others: at the highest dose activity change, negative = inhibition, most hits filed as inhibitors; further: potency means the concentration at half of the fitted maximal effect; on the % scale 0 is the no-effect control and ±100 the full control effect; nearly all actives have a fitted effect of over 50% in size
Target sequence (O75164 whole entry, looked up, the tested form may be a part): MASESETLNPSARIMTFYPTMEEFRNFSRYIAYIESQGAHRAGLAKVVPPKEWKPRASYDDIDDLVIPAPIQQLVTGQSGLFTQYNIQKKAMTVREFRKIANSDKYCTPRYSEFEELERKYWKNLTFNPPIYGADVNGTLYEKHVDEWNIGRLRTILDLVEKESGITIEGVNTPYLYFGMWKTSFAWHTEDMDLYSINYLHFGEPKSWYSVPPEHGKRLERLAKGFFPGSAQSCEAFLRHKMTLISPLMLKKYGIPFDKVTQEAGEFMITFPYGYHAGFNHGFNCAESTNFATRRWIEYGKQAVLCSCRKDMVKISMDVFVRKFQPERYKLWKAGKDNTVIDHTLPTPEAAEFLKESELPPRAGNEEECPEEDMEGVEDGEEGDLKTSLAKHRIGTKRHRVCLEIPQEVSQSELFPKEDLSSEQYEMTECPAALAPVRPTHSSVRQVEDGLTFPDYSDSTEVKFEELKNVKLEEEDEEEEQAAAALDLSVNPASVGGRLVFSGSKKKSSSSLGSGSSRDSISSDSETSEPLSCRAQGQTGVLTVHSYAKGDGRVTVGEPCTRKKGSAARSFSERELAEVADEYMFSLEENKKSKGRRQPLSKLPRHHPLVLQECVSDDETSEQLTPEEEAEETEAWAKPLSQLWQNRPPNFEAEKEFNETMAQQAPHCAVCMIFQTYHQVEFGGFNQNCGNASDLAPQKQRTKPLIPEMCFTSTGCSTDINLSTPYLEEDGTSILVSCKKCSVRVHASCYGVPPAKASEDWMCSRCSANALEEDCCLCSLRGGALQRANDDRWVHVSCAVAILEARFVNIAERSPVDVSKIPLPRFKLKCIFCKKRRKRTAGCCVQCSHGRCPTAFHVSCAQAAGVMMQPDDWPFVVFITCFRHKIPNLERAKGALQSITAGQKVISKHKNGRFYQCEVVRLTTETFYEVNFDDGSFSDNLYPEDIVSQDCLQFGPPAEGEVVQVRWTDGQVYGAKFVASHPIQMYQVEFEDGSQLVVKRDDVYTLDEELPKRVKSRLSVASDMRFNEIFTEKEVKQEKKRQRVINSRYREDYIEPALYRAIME
Six1-Eya2 blk: inhibitors of human Six1/Eya2 interaction | AlphaScreen GST-Six1/His-Eya2 binding, biochemical; active compounds read low | activity change, % (no concentration beside the values) | hit rate 0.56% among 360,000 | AID 651725; in the data active means activity change below about -65%; inconclusive means mostly about -30% to -63%; further: on the % scale 0 is the no-effect control and ±100 the full control effect
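AlphaScreen luminescence read after one hour at 37 °C in darkness. Pin-transferred compounds met GST-Six1 and His-Eya2 protein (5X stock 250 nM/500 nM) plus glutathione donor and Ni-chelate acceptor beads (5X, 50 ug/mL).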
HP1b chromo inh: HP1-beta chromodomain-methylated histone interaction inhibition. P83916. AlphaScreen HP1-beta / biotin-H3K9me3 peptide binding. Potency, µM (series often up to 114 µM), for the others: at the top dose activity change, negative = inhibition, hits mostly inhibitors. hit rate 0.56% among 390,000; further: potency means the concentration at half of the fitted maximal effect; nearly all actives have a fitted effect of over 70% in size
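AlphaScreen: HP1-beta (50 nM) preformed 30 min with biotin-H3(1-18)K9me3 peptide (50 nM) in PBS pH 7.4, 0.01% Tween-20. Compound added for 30 min at RT, then streptavidin donor/nickel chelate acceptor beads (10 ug/mL) for 30 min.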
CtBP-E1A inh: CtBP/E1A binding inhibition. AlphaScreen GST-E1A/His-CtBP binding, 1536-well; active compounds read low. activity change, % (no concentration beside the values). hit rate 0.49% among 340,000. AID 651724; in the data active means activity change below about -65%; inconclusive means mostly about -30% to -63%; further: on the % scale 0 is the no-effect control and ±100 the full control effect
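AlphaScreen with 125 nM GST-E1A and 125 nM His-CtBP (5X stocks) in Tris pH 8.0, 300 mM NaCl, BSA, Tween 20, TCEP. Compounds preincubated 2 h at 37 deg C, then glutathione donor/nickel acceptor beads added for 1 h at 37 deg C in dark.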
BAZ2B inh: blocks human BAZ2B. AID 504333. hit rate 4.4% among 360,000. Potency, µM (highest dose often 114 µM), for inactives: top-dose activity change, negative = inhibition, most hits filed as inhibitors. Q9UIF8. AlphaScreen BAZ2B-H3K14Ac peptide displacement; further: potency means the concentration at half of the fitted maximal effect; on the % scale 0 is the no-effect control and ±100 the full control effect; nearly all actives have a fitted effect of over 60% in size
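Multi-concentration screen (max 110 uM) measuring displacement of acetylated histone H3 peptide from BAZ2B by AlphaScreen, using 50 nM protein, 50 nM peptide and 10 ug/mL streptavidin donor plus Ni-chelate acceptor beads.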
G9a inh: blocks human histone lysine methyltransferase G9a. G9a H3K9 monomethylation, AlphaScreen, 2 h. hit rate 8.8% among 350,000. AID 504332. Q96KQ7. Potency, µM (series often up to 102 µM), without a hit: at the highest dose activity, negative = inhibition, actives largely listed as inhibitors; further: potency means the concentration at half of the fitted maximal effect; on the % scale 0 is the no-effect control and ±100 the full control effect; nearly all actives have a fitted effect of over 75% in size
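Enzyme 20 nM + cpd, 15 min RT; add b-H3K9 pep 500 nM / SAM 20 uM; 2 h RT; anti-H3K9me1 Ab 0.5 ug/mL + SA donor / anti-rabbit acceptor beads 20 ug/mL each, 10 min; AlphaScreen read.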
* marks the source's active call; other numbers are inactive results; ? = inconclusive; nt = no result shown; [ ] = another dose, or the depositor's remark. Unless noted, the call rests on the fitted dose curve; in most records, active means well fitted inhibition curve with a large enough effect; inconclusive means small, poorly fitted or top-dose-only effect; inactive means no such curve, though single readings can be large or run the other way.

SMILES	JMJD2A Tudor inh	Six1-Eya2 blk	HP1b chromo inh	CtBP-E1A inh	BAZ2B inh	G9a inh
COc1cc(/C=N/NC(=O)c2ccccc2)ccc1O	1.4%	-1.3	28.0%	-13.1	1.5%	25.5%
COC(=O)/C=C1/C(=O)N/C(=N\c2nc(C)cc(C)n2)N1c1ccc(OC)cc1	25.1µM*	-0.2	29.3%	7.7	?	?
O=C(O)Cc1cccc(=O)c(O)c1C(=O)O	1.12µM*	-72.6*	39.8µM*	?	nt	nt
Cc1cc2c(cc1NS(=O)(=O)c1cccc(C#N)c1)n(C)c(=O)c(=O)n2C	-8.0%	nt	61.6%	nt	-15.6%	10µM*
S=c1[nH]ncn1/N=C/c1ccc(N2CCOCC2)cc1	2.82µM*	1.8	34.7%	6.1	-1.9%	1.78µM*
COc1cc2ccccc2cc1C(=O)Nc1ccc2oc(-c3ccc(Cl)cc3)nc2c1	-17.0%	nt	25.5%	nt	0.1%	?
O=C(CN1C(=O)COc2ccccc21)NCC1CCCO1 (stereo unspecified)	-10.5%	5.1	-20.7%	0.0	-5.9%	4.8%
COc1ccc2c(c1)nc(SCC(O)c1ccccc1)n2C (stereo unspecified)	-9.1%	9.2	14.2%	-18.1	-2.9%	-2.0%
COc1ccc(/C=C2\CCCC(C(=O)C(F)(F)F)=C2O)cc1OC	nt	nt	nt	nt	?	8.91µM*
Cc1csc2nc(COC(=O)c3cccc(NC(=O)c4cccc(Cl)c4)c3)cc(=O)n12	-23.2%	nt	25.6%	nt	-3.3%	10.9%[59 µM]
C(=N\c1nccs1)/Nc1nccs1	35.5µM*	2.7	-77.3%	5.9	79.4µM*	28.2µM*
COc1ccc(CCC(=O)Nc2c(-c3ccc(N(C)C)cc3)[nH][nH]c2=O)cc1	nt	1.7	nt	?	nt	nt
CC(C)(C)C(=O)[C@@H]1[C@@H]2C(=O)N(c3ccc4c(c3)OCCO4)C(=O)[C@@H]2C2c3ccccc3C=CN21 (stereo partly specified)	?	-16.0	?	-5.4	?	8.91µM*
Cc1ccc(S(=O)(=O)N2CCN(C(=O)COC(=O)CCOc3ccccc3C)CC2)c(C)c1	-15.2%	-0.1	-0.9%	0.8	-9.0%	11.2µM*
COc1ccc(C(=O)C[C@@H]2OC[C@H](C(C)C)N2S(=O)(=O)c2ccc(C)cc2)cc1OC	nt	-4.9	nt	1.4	nt	nt
Cc1cc(C(=O)CN2C(=O)c3ccccc3S2(=O)=O)c(C)n1CC1CCCO1 (stereo unspecified)	?	-0.6	-4.0%	-1.5	-34.4%	50.1µM*
Cc1ccc(Cc2nc3ccccc3nc2SCC(=O)NCCC(C)C)cc1	-27.6%	nt	30.6%[57 µM]	nt	3.6%	7.6%[59 µM]
CCn1c(C)nc2cc(C(=O)NNC(=S)Nc3ccc(Cl)cc3)ccc21	-20.7%	-5.4	21.1%	nt	1.7%	?
Cc1ccc(C(=O)NCCc2nnc3ccc(N4CCCC4)nn23)cc1	-9.7%	1.9	44.3%	3.3	-12.8%	nt
CC1(C(=O)OCC(=O)Nc2cccc(S(=O)(=O)NC3=NCCCCC3)c2)CC1(Cl)Cl (stereo unspecified)	-9.2%	0.3	26.1%	-4.7	-17.0%	-2.5%
CCOC(=O)CC(NC(=O)Cn1nnc(-c2ccccc2F)n1)c1ccccc1Cl (stereo unspecified)	-7.8%	-5.3	71.9%	nt	-8.5%	2.2%
O=S1(=O)CC(N2CCCCC2)CN1Cc1cn(Cc2ccc(C(F)(F)F)cc2)nn1 (stereo unspecified)	nt	0.6	nt	0.2	nt	nt
COc1cc(C(=O)O/N=C2\C=CC(=O)C(C)=C2)cc(OC)c1OC	-19.5%	-0.7	22.2%	-2.8	-32.8%	14.1µM*
CCOc1ccc(C(CC(=O)O)NC(=O)COc2ccccc2)cc1OC (stereo unspecified)	-5.1%	-0.2	10.0%	14.5	nt	-36.4%
Cc1ccc2nc(-c3ccccc3)cc(C(=O)N3CCN(c4ccccc4O)CC3)c2c1	?	-11.2	-17.5%	-3.8	-31.7%	50.1µM*
SMILES	JMJD2A Tudor inh	Six1-Eya2 blk	HP1b chromo inh	CtBP-E1A inh	BAZ2B inh	G9a inh
O=C(COC(=O)Cc1c(F)cccc1Cl)Nc1ccc2[nH]c(=O)[nH]c2c1	-23.4%	-12.0	-8.4%	-19.5	nt	nt
CC(C)N1CCN(C(=O)c2ccc([N+](=O)[O-])cc2)CC1	79.4µM*	-3.6	?	nt	nt	nt
CC(=O)c1ccc2c(c1)C1C=CCC1C(C(=O)O)N2 (stereo unspecified)	6.31µM*	-68.3*	20µM*	?	6.31µM*	-174.0%[12.7 µM]
Cc1ccc2c(c1)C(c1ccc(F)cc1)N(C(=O)C(C)C)CC(=O)N2 (stereo unspecified)	-25.9%	nt	37.1%	nt	1.6%	13.6%[59 µM]
CCSc1nnc(NC(=O)c2ccco2)s1	-5.9%	10.0	15.1%	-4.7	8.2%	-33.2%[59 µM]
Cc1cccc(N=Nc2c(C)c(C#N)c(O)[nH]c2=O)c1	-33.7%	7.2	3.2%	1.9	-33.3%	50.1µM*
Cc1cc(C)cc(NC(=O)c2cccc(C(=O)Nc3cc(C)cc(C)c3)n2)c1	4.47µM*	-9.2	22.4%	-5.9	?	?
O=C(c1cc2c(=O)n3ccccc3nc2s1)N1CCc2ccccc2C1	nt	nt	nt	nt	-11.9%	39.8µM*
CC1(C)OC2OC(C(=O)N/N=C/c3cc(Br)ccc3O)C3OC(C)(C)OC3C2O1 (stereo unspecified)	?	-82.4*	16.2%	-89.7*	4.1%	48.6%[59 µM]
Cc1cc(O)c(NC(=O)c2ccco2)cc1C	3.4%	-4.9	33.8%	-0.1	40.3%	8.91µM*
CNC(=O)C1CN(C(=O)c2nn(Cc3ccccc3)c(=O)c3ccccc23)c2ccccc2O1 (stereo unspecified)	nt	1.2	nt	4.1	nt	nt
CCc1ccc(C(=O)NNc2cc(Cl)cc(Cl)c2)cc1	-16.2%	14.4	19.7%	0.0	-4.2%	nt
Cc1cc2c(c(/C=C/C(=O)c3ccccc3)c1)OC1(C=C2)Oc2ccccc2C(=O)N1C (stereo unspecified)	-33.2%	-0.1	16.3%	0.0	?	50.1µM*
COc1cc(Cl)c(C)cc1Nc1c2c(nc3ccccc13)CCC2	-27.0%	nt	12.9%	nt	-17.1%	-29.8%[59 µM]
C/C(=N\NC(=O)c1cc(-c2ccco2)nc2ccccc12)c1cccnc1	-20.9%	-0.3	44.4%	-3.0	-14.8%	39.8µM*
COc1ccc(C(=O)c2c(C)c3ccccc3n2CC(O)CNC(C)C)cc1 (stereo unspecified)	-26.1%	0.0	1.2%	-21.1	-8.5%	44.7µM*
COC(=O)N1C(=O)[C@](Cc2ccccc2)(c2ccccc2)N1C(=O)OC	-17.3%	-1.8	43.2%	0.0	-30.9%	39.8µM*
Cc1ccc2[nH]c(O)c(N=Nc3nc4ccccc4s3)c2c1	-27.5%	1.1	-9.7%	-2.1	?	nt
CCN1CCN(C(=O)c2cc3c(=O)n4ccccc4nc3s2)CC1	-7.0%	-7.7	-1.3%	-1.7	-0.6%	-14.8%
CN(Cc1cn(-c2ccccc2)nc1-c1cc2ccccc2o1)C(=O)CCC(=O)O	31.6µM*	-13.2	-22.6%	-4.3	-22.3%	-1.1%
Cc1ccc(NC(=O)N2CCc3cc(S(=O)(=O)N4CCC(C)CC4)ccc32)cc1	0.0%	nt	15.6%	nt	1.4%	-15.2%[59 µM]
Cc1ccc2c(=O)cc(C(=O)Nc3nc4ccc(Cl)cc4s3)oc2c1C	?	nt	-11.4%	nt	?	-28.9%[59 µM]
CCOC(=O)/C=C/c1cc(F)c(S(=O)(=O)N2CCN(S(=O)(=O)c3ccc4c(c3)OCCO4)CC2)cc1F	-4.1%	nt	nt	nt	nt	nt
O=C(NC(=S)Nc1ccc(N2CCOCC2)cc1)c1cccc(Cl)c1	?	?	?	-8.2	17.8µM*	28.2µM*
